The whole screen tested about 220,000 compounds, of which about 16,000 (7.3%) were called active. Roughly 25% stayed inconclusive and do not appear here. Calls follow the shape of the dose curve; as a rule, active = well fitted inhibition curve with a large enough effect (not every such curve was filed as active); inconclusive = small, poorly fitted or top-dose-only effect, or another doubt; inactive = no such curve, though single readings can be large or run the other way. What follows is part of a selection rich in actives, with near analogues and random picks from the rest. Where a call stands in place of a potency, no number is given.
Potency is read from the fitted curve at half-maximal effect.

The target in this test is Aldehyde dehydrogenase 1A1 (Homo sapiens) (UniProt P00352). Description: qHTS Assay for Inhibitors of Aldehyde Dehydrogenase 1 (ALDH1A1). To be noted: Purified ALDH1A1, NADH fluorescence, propionaldehyde substrate; series mostly up to 75.3 µM. Background: qHTS replaces the single test concentration by a dilution series.
Chain of Aldehyde dehydrogenase 1A1 (Homo sapiens) (P00352 whole entry, looked up): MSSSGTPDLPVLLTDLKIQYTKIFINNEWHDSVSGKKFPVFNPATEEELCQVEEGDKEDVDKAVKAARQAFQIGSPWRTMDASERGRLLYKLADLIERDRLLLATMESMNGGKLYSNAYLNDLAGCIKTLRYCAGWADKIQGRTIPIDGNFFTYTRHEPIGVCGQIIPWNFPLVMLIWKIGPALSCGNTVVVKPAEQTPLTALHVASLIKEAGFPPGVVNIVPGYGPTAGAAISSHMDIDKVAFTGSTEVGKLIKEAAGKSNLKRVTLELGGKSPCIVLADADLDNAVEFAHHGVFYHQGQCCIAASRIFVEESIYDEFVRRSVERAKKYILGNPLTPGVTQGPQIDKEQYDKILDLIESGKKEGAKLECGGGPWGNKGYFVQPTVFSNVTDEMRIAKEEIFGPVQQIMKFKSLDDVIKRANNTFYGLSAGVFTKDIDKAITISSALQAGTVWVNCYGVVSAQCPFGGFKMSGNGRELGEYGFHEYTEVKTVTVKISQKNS
`CCOC(=O)C1(CCOc2ccccc2)CCN(C(=O)c2cncs2)CC1`: the Potency entry was “inactive”. The value for `C=CCN(Cc1nc(-c2cc(OC)c3c(c2)OCO3)oc1C)C1CCS(=O)(=O)C1` (stereo not given) was “inactive”. The value for `CC(=O)c1nc(N2C(=O)C3CC=C(C)CC3C2=O)sc1C` (stereo not given) was 2.51 µM (active); that for `CCN(C(=O)COC(=O)c1c(NC(C)=O)sc(C)c1C)C1CCS(=O)(=O)C1` (stereo not given) was “inactive”. With `C/C(=C\c1ccco1)CN1CCC(N2CCC(C(=O)N3CCOCC3)CC2)CC1`, the Potency entry is “inactive”.

As for `O=S1(=O)CCN2C(=N1)SC1=C2CCN(Cc2ccccc2)C1`, the Potency result is “inactive”. Regarding `COc1ccc(C(=O)COC(=O)c2nn(C)c(=O)c3ccccc23)c(OC)c1`, the Potency result was “inactive”. On to `CSc1nnc2c(n1)OC(c1cn(C)c3ccccc13)N(C(C)=O)c1ccccc1-2` (stereo not given), for which the Potency was 3.98 µM (active). The same measure for `CCCCC/C=C\C/C=C\CCCCCCCCCC(=O)O`: “inactive”. For `CC(C)C(c1nnnn1Cc1ccccc1)N1CCC(C(N)=O)CC1` (stereo not given), the Potency result was “inactive”. The same measure for `COCc1cc(C(C)=O)ccc1OC`: “inactive”; for `O=C(NCc1nnc(SCC(=O)N2CCC(Cc3ccccc3)CC2)o1)c1ccco1`: 14.1 µM (active).

With `Cc1ccc(OCCCn2c(=O)oc3ccccc32)cc1`, the Potency entry was “inactive”. The same measure for `CC(/C=N/NC(=O)c1ccncc1)=C\c1ccco1`: “inactive”; for `O=C(C1=C[C@H](C2CC2)C[C@H](OCc2ccc(CO)cc2)O1)N1CCN(Cc2ccccc2)CC1`: “inactive”; for `Oc1c(CN2CCN(c3ccc(F)cc3)CC2)cc(Cl)c2cccnc12`: “inactive”. The value for `CCN(CC)c1ccc2c(Nc3ccccc3)c(C=O)c(=O)oc2c1` was 1.58 µM (active); that for `O=C(CN1C(=O)NC2(CCCCCC2)C1=O)NCc1cccs1` was “inactive”.

Consider `Cc1cc(C)nc(N2CCC(C(=O)Nc3ccc4c(c3)OCCO4)CC2)n1`, for which the Potency result was “inactive”. As for `COc1cccc(-n2c(Cc3cc(=O)[nH]c(=O)[nH]3)nnc2SCC(=O)Nc2ccccc2)c1`, the Potency entry was “inactive”. As for `CN1CCN(c2nc(Nc3ccc(O)cc3)nc3ccccc23)CC1`, the Potency entry was “inactive”. The same measure for `Cc1ccc2[nH]c3c(c2c1)CN(C(=O)CN1CCN(c2ccccc2)CC1)CC3`: 17.8 µM (active); for `CCc1cc2c(SCC(=O)Nc3ncc(Cl)c(C)c3Cl)ncnc2s1`: “inactive”; for `CCOC(=O)Cn1c(N)c(C(=O)OC)sc1=S`: “inactive”. The value for `COc1ccccc1Oc1ccc(S(=O)(=O)Nc2cccnc2)cc1` was “inactive”; that for `Fc1ccc(OCc2nn3c(Cn4nnc5ccccc54)nnc3s2)cc1` was 22.4 µM (active). The same measure for `COc1ccc(C(CCNCc2ccccc2F)c2ccc(F)cc2)cc1` (stereo not given): “inactive”; for `Cc1cnc(C(=O)OCC(=O)NCCCc2ccccc2)cn1`: “inactive”. As for `CC(=O)Nc1ccn(Cc2c(F)cccc2Cl)n1`, the Potency result is “inactive”. With `CCOc1ccc(S(=O)(=O)NCC2CCCO2)cc1` (stereo not given), the Potency entry is “inactive”.

These data come from PubChem BioAssay AID1030 (National Center for Advancing Translational Sciences (NCATS), 2008).
